# Results as given in ChEMBL document CHEMBL1961873, “Compounds: GSK PKIS; Assays: Nanosyn kinase panel” (2012).
# What was measured:
# [1] = target: 5'-AMP-activated protein kinase catalytic subunit alpha-2 (Homo sapiens) (UniProt P54646); conditions: at 1 µM
# [2] = target: T1, NUAK family SNF1-like kinase 1 (Homo sapiens) (UniProt O60285); conditions: at 0.1 µM
# T1 sequence (whole entry): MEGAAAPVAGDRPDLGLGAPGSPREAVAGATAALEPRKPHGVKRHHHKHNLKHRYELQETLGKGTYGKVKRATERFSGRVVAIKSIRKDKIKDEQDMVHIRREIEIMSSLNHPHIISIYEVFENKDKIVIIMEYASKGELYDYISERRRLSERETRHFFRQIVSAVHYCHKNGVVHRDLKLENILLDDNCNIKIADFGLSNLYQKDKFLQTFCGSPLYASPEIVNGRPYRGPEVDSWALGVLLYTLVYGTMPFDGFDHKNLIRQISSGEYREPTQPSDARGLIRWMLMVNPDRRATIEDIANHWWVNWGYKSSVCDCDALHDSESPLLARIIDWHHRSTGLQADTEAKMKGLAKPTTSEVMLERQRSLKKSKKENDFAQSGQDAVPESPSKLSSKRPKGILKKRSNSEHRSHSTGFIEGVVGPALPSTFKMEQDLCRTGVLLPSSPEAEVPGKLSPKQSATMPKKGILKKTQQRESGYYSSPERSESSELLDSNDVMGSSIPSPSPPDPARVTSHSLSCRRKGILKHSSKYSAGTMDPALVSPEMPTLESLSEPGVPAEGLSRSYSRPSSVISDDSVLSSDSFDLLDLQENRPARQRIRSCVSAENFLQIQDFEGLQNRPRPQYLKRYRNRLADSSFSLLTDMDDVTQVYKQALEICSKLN
# [3] = target: T1, NUAK family SNF1-like kinase 1 (Homo sapiens); conditions: at 1 µM
# [4] = target: T2, Serine/threonine-protein kinase BRSK1 (Homo sapiens) (UniProt Q8TDC3); conditions: at 0.1 µM
# T2 sequence (whole entry): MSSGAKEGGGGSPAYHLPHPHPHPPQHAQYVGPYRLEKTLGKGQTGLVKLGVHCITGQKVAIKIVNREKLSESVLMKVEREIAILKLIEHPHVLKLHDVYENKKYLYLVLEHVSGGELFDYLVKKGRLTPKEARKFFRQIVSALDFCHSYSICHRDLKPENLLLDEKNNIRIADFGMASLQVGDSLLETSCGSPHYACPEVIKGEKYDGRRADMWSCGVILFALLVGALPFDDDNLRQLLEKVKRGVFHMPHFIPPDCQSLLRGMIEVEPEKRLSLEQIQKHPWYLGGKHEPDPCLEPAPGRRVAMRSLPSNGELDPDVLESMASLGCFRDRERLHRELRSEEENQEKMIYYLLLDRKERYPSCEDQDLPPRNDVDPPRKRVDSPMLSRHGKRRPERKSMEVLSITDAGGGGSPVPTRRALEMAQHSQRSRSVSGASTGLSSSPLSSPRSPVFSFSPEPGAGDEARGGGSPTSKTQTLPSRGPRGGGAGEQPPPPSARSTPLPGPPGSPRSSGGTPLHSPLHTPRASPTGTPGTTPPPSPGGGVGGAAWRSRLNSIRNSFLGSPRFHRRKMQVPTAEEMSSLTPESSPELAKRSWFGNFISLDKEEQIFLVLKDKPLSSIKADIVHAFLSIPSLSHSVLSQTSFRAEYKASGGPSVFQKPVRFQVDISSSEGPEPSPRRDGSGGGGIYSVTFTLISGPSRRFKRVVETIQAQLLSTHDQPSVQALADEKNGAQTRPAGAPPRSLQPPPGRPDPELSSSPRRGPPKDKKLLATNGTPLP
# [5] = target: T2, Serine/threonine-protein kinase BRSK1 (Homo sapiens); conditions: at 1 µM
# [6] = target: T3, Serine/threonine-protein kinase BRSK2 (Homo sapiens) (UniProt Q8IWQ3); conditions: at 0.1 µM
# T3 sequence (whole entry): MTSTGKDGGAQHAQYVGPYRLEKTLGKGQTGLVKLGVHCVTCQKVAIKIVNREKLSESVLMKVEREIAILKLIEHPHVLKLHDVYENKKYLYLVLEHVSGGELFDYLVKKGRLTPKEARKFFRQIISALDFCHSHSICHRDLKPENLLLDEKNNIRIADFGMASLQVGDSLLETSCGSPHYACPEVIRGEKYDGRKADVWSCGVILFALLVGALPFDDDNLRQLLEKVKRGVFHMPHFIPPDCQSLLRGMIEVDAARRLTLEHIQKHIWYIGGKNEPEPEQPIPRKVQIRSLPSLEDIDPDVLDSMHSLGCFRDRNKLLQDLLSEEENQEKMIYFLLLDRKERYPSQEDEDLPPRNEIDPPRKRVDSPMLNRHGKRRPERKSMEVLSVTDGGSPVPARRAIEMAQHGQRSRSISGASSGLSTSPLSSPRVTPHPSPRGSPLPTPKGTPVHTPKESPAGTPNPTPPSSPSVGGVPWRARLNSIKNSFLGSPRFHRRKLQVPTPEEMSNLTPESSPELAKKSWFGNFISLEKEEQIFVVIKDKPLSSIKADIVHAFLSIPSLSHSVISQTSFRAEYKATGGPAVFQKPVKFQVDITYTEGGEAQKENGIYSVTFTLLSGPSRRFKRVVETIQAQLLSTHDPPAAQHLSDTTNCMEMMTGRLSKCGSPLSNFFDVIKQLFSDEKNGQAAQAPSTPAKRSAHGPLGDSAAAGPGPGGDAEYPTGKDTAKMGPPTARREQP
# [7] = target: T3, Serine/threonine-protein kinase BRSK2 (Homo sapiens); conditions: at 1 µM
# [8] = target: Calcium/calmodulin-dependent protein kinase type 1D (Homo sapiens) (UniProt Q8IU85); conditions: at 0.1 µM
# [9] = target: Calcium/calmodulin-dependent protein kinase type 1D (Homo sapiens) (UniProt Q8IU85); conditions: at 1 µM
# [10] = target: Calcium/calmodulin-dependent protein kinase type II subunit alpha (Homo sapiens) (UniProt Q9UQM7); conditions: at 0.1 µM
# [11] = target: Calcium/calmodulin-dependent protein kinase type II subunit alpha (Homo sapiens) (UniProt Q9UQM7); conditions: at 1 µM
# [12] = target: Calcium/calmodulin-dependent protein kinase type II subunit delta (Homo sapiens) (UniProt Q13557); conditions: at 0.1 µM
# [13] = target: Calcium/calmodulin-dependent protein kinase type II subunit delta (Homo sapiens) (UniProt Q13557); conditions: at 1 µM
# [14] = target: T4, Calcium/calmodulin-dependent protein kinase type IV (Homo sapiens) (UniProt Q16566); conditions: at 0.1 µM
# T4 sequence (whole entry): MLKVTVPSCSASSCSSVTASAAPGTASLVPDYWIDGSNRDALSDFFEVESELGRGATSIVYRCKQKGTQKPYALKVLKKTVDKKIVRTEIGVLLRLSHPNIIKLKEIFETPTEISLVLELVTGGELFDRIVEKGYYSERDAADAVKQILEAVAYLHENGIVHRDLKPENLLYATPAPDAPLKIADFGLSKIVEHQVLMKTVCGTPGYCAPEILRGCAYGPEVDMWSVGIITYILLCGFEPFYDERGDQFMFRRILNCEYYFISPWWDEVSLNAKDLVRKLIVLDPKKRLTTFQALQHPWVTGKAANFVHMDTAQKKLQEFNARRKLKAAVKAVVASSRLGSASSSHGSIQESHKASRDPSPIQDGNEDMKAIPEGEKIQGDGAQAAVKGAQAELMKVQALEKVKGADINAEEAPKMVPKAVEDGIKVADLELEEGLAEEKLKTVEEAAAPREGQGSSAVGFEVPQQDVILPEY
# [15] = target: T4, Calcium/calmodulin-dependent protein kinase type IV (Homo sapiens); conditions: at 1 µM
# [16] = target: T5, Serine/threonine-protein kinase Chk1 (Homo sapiens) (UniProt O14757); conditions: at 0.1 µM
# T5 sequence (whole entry): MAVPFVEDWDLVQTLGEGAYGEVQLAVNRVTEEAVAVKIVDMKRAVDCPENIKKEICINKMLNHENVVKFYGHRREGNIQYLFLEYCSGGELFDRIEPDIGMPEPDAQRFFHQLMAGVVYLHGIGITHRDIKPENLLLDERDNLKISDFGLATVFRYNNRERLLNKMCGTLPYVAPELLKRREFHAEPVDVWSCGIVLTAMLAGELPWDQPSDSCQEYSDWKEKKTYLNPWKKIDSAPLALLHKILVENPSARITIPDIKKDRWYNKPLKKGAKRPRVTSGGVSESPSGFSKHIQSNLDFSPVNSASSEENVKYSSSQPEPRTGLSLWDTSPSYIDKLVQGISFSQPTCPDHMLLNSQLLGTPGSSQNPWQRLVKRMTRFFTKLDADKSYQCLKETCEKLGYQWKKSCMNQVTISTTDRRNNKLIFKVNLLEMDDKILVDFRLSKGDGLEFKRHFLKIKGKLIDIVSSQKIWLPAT
# [17] = target: T5, Serine/threonine-protein kinase Chk1 (Homo sapiens); conditions: at 1 µM
# [18] = target: Serine/threonine-protein kinase Chk2 (Homo sapiens) (UniProt O96017); conditions: at 0.1 µM
# [19] = target: Serine/threonine-protein kinase Chk2 (Homo sapiens) (UniProt O96017); conditions: at 1 µM
# [20] = target: Death-associated protein kinase 1 (Homo sapiens) (UniProt P53355); conditions: at 0.1 µM;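 further: reported figure is the mean inhibition of DAPK1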
# Death-associated protein kinase 1 (Homo sapiens), sequence (P53355 whole entry, looked up): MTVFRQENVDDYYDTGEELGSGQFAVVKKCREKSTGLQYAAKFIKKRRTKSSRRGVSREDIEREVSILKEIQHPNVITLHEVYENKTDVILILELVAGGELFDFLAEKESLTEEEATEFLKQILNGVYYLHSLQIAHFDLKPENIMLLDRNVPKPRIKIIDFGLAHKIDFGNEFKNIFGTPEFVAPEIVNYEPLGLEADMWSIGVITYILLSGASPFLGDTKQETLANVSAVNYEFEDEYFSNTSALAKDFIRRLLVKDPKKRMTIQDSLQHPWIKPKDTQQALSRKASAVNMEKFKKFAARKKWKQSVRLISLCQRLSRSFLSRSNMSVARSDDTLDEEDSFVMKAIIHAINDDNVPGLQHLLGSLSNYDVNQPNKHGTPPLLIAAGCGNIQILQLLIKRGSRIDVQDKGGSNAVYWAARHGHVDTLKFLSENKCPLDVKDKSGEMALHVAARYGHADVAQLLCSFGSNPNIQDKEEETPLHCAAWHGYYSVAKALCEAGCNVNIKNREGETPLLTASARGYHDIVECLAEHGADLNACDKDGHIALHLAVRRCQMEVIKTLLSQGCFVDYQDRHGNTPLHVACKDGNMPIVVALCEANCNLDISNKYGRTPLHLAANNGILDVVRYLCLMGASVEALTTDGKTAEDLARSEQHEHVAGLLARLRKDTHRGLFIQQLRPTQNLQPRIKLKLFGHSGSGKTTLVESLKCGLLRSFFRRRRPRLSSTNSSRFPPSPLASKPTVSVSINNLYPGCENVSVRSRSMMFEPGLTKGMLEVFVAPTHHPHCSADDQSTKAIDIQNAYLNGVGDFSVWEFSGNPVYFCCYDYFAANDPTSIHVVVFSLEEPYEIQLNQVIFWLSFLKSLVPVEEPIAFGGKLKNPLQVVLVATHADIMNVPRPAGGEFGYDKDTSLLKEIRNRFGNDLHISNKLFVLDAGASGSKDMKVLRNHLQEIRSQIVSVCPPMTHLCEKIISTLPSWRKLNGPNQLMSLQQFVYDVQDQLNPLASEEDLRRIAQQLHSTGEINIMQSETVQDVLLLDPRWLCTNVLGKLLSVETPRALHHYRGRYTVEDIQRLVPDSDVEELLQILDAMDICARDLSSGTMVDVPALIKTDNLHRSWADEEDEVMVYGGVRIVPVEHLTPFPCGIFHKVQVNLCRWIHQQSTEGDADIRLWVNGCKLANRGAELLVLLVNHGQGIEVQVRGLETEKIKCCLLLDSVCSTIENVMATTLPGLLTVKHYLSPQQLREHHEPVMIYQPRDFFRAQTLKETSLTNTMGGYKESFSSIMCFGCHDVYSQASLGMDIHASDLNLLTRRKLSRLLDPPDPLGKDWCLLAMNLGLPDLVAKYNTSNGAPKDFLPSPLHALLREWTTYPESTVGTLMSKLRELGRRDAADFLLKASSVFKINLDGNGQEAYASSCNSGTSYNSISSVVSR
# Serine/threonine-protein kinase Chk2 (Homo sapiens), sequence (O96017 whole entry): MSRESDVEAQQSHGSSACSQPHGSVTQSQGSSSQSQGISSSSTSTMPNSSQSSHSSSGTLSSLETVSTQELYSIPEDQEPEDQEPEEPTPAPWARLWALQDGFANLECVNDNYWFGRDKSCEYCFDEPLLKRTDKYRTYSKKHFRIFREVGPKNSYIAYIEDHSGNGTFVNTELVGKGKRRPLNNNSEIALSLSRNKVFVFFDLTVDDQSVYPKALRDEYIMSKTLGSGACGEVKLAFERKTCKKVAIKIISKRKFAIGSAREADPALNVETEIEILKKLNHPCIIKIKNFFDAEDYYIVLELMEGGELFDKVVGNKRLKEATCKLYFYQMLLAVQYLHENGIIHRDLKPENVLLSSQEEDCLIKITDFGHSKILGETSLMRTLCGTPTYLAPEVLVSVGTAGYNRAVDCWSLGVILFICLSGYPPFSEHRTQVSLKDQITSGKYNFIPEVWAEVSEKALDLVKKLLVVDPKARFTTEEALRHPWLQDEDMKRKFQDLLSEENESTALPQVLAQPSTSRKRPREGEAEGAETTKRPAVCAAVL
# Calcium/calmodulin-dependent protein kinase type II subunit delta (Homo sapiens), sequence (Q13557 whole entry): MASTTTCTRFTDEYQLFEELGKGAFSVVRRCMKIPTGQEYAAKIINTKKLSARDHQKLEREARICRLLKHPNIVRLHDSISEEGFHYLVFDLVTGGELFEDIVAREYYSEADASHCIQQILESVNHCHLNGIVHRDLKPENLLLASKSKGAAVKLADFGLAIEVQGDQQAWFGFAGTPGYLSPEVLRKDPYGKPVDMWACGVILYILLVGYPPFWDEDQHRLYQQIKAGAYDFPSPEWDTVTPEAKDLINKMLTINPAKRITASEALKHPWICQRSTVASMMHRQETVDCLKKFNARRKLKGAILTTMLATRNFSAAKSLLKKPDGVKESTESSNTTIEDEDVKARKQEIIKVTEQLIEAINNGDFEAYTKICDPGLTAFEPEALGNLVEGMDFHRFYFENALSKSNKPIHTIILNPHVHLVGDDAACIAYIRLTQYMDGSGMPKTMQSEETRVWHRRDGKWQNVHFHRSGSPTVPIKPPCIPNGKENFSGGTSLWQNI
# Calcium/calmodulin-dependent protein kinase type 1D (Homo sapiens), sequence (Q8IU85 whole entry, looked up): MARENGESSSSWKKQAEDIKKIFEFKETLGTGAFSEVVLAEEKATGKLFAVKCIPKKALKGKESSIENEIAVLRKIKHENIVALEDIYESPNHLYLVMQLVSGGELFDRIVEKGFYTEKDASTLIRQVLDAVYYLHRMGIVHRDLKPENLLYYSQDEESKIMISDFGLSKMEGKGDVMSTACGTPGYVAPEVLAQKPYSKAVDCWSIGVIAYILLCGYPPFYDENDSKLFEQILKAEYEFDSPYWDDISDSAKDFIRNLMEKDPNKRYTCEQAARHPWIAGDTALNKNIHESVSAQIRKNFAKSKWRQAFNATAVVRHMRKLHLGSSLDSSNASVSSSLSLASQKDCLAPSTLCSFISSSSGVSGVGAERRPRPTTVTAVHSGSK
# 5'-AMP-activated protein kinase catalytic subunit alpha-2 (Homo sapiens), sequence (P54646 whole entry, looked up): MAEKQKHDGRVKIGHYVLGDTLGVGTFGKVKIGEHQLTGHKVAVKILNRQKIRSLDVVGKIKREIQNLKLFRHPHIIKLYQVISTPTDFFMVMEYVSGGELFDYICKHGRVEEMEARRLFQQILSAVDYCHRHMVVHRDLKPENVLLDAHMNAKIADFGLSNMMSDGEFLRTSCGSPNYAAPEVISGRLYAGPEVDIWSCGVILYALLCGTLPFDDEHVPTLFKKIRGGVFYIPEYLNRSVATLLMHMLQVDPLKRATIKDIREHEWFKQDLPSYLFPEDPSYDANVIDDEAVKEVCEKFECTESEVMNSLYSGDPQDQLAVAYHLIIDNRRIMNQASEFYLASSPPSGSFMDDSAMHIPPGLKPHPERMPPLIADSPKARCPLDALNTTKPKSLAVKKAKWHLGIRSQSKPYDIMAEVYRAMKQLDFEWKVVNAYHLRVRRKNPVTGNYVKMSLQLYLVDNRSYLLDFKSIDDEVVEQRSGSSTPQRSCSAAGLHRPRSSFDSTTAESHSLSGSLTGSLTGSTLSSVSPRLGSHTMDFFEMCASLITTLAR
# Calcium/calmodulin-dependent protein kinase type II subunit alpha (Homo sapiens), sequence (Q9UQM7 whole entry): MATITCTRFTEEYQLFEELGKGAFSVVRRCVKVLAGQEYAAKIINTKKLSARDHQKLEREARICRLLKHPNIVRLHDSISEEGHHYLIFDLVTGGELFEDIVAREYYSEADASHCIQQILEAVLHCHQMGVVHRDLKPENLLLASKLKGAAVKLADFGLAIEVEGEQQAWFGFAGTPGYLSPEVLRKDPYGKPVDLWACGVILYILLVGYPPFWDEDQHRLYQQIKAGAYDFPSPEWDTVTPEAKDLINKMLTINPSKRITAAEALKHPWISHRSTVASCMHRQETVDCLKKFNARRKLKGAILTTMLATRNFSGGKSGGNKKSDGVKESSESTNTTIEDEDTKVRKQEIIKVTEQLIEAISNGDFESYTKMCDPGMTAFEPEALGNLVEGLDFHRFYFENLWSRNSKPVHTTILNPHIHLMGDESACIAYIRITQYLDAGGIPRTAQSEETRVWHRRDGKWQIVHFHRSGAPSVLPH
Structure (SMILES),inhibition [1] [%],inhibition [2] [%],inhibition [3] [%],inhibition [4] [%],inhibition [5] [%],inhibition [6] [%],inhibition [7] [%],inhibition [8] [%],inhibition [9] [%],inhibition [10] [%],inhibition [11] [%],inhibition [12] [%],inhibition [13] [%],inhibition [14] [%],inhibition [15] [%],inhibition [16] [%],inhibition [17] [%],inhibition [18] [%],inhibition [19] [%],inhibition [20] [%]
Fc1ccc(-c2nc3n(c2-c2ccncc2)CCS3)cc1,5.23,0.54,2.44,0.25,0.24,0.52,0.5,0.49,-0.26,3.63,3.82,4.18,4.28,0.62,0.23,0.32,3.69,2.74,3.47,2.36
O=C(NCC1CC1)c1ccc(-c2cccc(C(=O)NC3CC3)c2)cc1,1.74,1.06,4.26,1.95,0.89,1.44,-1.6,0.99,2.29,2.2,2.74,2.24,3.64,0.89,2,-3.93,2.12,0.96,0.33,2.26
O=C(Nc1n[nH]c2cc(-c3ccccc3)ccc12)C1CC1,7.53,4.99,2.6,4.46,21,3.64,19.7,0.34,-0.38,3.14,2.25,3.79,3.53,-1.93,-1.21,2.36,5.48,2.81,3.79,5.91
NS(=O)(=O)c1ccc(Nc2cc(-c3ccc(O)c(F)c3)n[nH]2)cc1,8.67,2.73,11,0.57,10.9,2.75,16.7,-0.17,0.78,-4.96,-4.72,-3.72,1.69,0.82,0.53,-5.01,8.18,-1.68,3.93,-2.1
COc1cc(Nc2ncc3c(C)nc(-c4cccc(C(F)(F)F)c4)n3n2)cc(OC)c1OC,25,35.4,65.3,4.57,7.57,5.62,9.19,-1.94,-0.82,2.25,2,3.19,5.08,-2,-3.22,1.23,5.15,6.47,9.62,-0.52
COc1ccc(C2=C(N3CCc4ccccc43)C(=O)NC2=O)cc1,5.49,3.26,9.32,1.07,3.32,2.56,3.2,0.57,1.29,5.74,4.72,4.35,7.01,0.45,0.33,3.53,3.47,3.04,3.92,3.58
c1ccc(Oc2ccc(Nc3ncc(-c4ccccc4)o3)cc2)cc1,2.49,-0.75,5.38,-0.66,0.76,0,1.39,0.01,0.14,-0.24,0.18,0.76,0.58,0.49,1.32,0.67,1.6,0.58,1.05,0.04
COc1cc(N2CCN(C(C)C)CC2)ccc1Nc1nc(Nc2ccc(F)cc2C(=O)NC[C@@H](O)CO)c2cc[nH]c2n1,3.64,4.38,17.2,-0.14,1.34,2.44,2.82,0.93,11,4.06,4.13,3.45,7.22,-2.03,-0.93,2.18,6.24,17.2,52.4,9.94
NC(=O)c1cc(-c2ccc(F)cc2)cc(-c2ccncc2)c1N,2.48,-0.64,-1.26,0.38,-1.89,1.65,2.63,-0.61,0.29,3.47,3.68,1.36,3.98,0.77,0.56,0.67,0.41,3,3.74,1.26
CS(=O)(=O)CCNCc1ccc(-c2ccc3ncnc(Nc4ccc(OCc5ccccc5)c(Br)c4)c3c2)o1,-0.88,-0.46,0.63,-1.34,2.21,1.54,2.06,-1.35,-0.82,2.7,-1.77,2.65,3.02,-1.3,-2.06,0.41,1.92,2.5,2.92,3.45
O=C(Nc1n[nH]c2nc(-c3ccc(O)cc3)c(Br)cc12)C1CC1,12.1,8.05,30.2,25.8,66.8,33.5,70.2,3.09,14.4,4.24,8.39,6.47,20.1,-0.14,2.12,8.74,16.8,2.09,4.23,5.9
COc1cc2ncn(-c3cc(OCc4ccccc4C(F)(F)F)c(C(C)=O)s3)c2cc1OC,2.21,-0.05,3.5,2.73,4.41,3.99,4.95,-0.05,-0.22,4.56,0.39,0.61,1.91,-0.3,-1.74,2.09,4.57,1.3,1.9,4.16
COC(=O)Nc1nc2ccc(Sc3ccc(NC(=O)Nc4cc(C(F)(F)F)ccc4F)cc3)cc2[nH]1,1.29,3.62,-4.85,-1.14,0.16,-0.46,1.01,0.9,0.37,3,4.35,1.39,2.79,0.44,1.75,2.81,1.17,-0.98,0.37,3.64
